Rows were chosen to be rich in hits. Some 1.9% of all compounds tested hit in one or more screens of this group.
HTR5A inv ag = inverse agonist of human HTR5A in OPRM1-OPRD1 counter-screen; HTR5A cell line, luminescence, inverse agonism; inhibition, % at 9.3 µM; 340,000 compounds, 0.083% hits; P47898; in the data active = inhibition mostly above about 23%, no sharp cut-off; inactive = mostly below about 18%;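 note: 0% = cells with DMSO and 100% = no-cell wells with DMSO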
Target sequence (P47898 whole entry, looked up): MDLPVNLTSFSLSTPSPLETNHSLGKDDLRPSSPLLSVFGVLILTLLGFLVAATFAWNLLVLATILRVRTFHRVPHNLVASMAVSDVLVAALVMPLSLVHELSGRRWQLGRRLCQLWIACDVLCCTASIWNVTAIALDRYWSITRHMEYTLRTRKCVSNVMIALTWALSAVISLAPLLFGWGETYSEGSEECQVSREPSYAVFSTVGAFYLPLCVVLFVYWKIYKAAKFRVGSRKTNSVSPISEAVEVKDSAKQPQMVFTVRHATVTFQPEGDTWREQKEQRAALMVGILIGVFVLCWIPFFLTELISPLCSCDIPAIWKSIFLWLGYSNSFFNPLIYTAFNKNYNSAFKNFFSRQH
MsrA act = activators of bovine methionine sulfoxide reductase A; activation, % at 10.6 µM; purified bovine MsrA, absorbance read-out; 360,000 compounds, 0.3% hits; AID 602163; in the data active = activation above about 7.5%;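 note: 0% = vehicle and 100% = reference activator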
OPRM1-OPRD1 inv = mu-delta opioid heterodimer inverse agonism | P35372+P41143 | cell-based MOR-DOR heterodimer luminescence | inhibition, % at 9.3 µM | 340,000 compounds, 0.21% hits | AID 504357; in the data active = inhibition above about 22%, passing the limit was not always enough;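 note: 0% = cells with DMSO and 100% = wells without cells with DMSO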
HTR5A ag ctr = HTR5A agonism, opioid heterodimer counter-screen. P47898. HTR5A agonist assay, luminescence, cell-based. activation, % at 9.3 µM. 340,000 compounds, 0.61% hits. AID 504692; in the data active = activation mostly above about 9.5%, no sharp cut-off; inactive = mostly below about 7.6%;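 note: 0% = cells with vehicle only and 100% = reference agonist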
MsrA inhibitor = inhibits bovine methionine sulfoxide reductase A. purified bovine MsrA, absorbance read-out. inhibition, % at 15.5 µM. 360,000 compounds, 0.75% hits; in the data active = inhibition above about 4.5%;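 note: 0% = vehicle wells with enzyme and 100% = reference inhibitor wells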
OPRM1-OPRD1 ag = agonists of human mu-delta opioid receptor heterodimerization. P35372+P41143. cells, OPRM1-OPRD1 heterodimerization, luminescence. activation, % at 9.3 µM. 340,000 compounds, 0.3% hits. AID 504326; in the data active = activation above about 18%;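 note: 0% = vehicle-treated cells and 100% = reference agonist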
OPRM1-D1 inv cf = confirmation of human OPRM1-OPRD1 heterodimerization inverse agonists; AID 504900; shares compounds with OPRM1-OPRD1 inv; cells expressing OPRM1/OPRD1 heterodimer, luminescence; inhibition, % at 9.3 µM; 580 compounds, 20% hits; in the data active = inhibition above about 32%;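 note: 0% = cells with DMSO and 100% = wells lacking cells with DMSO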
HTR5A inv ctr2 = HTR5A inverse agonism, opioid heterodimer counter-screen; shares compounds with OPRM1-OPRD1 inv; HTR5A-expressing cells, luminescence; inhibition, % at 9.3 µM; 580 tested, under 10 active; call rule not given here;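 note: 0% = cells with DMSO and 100% = no-cell wells with DMSO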
* = called active by the depositor; i = inactive; . = not tested or not shown.

SMILES	HTR5A inv ag	MsrA act	OPRM1-OPRD1 inv	HTR5A ag ctr	MsrA inhibitor	OPRM1-OPRD1 ag	OPRM1-D1 inv cf	HTR5A inv ctr2
O=C(CNc1ccc(F)cc1)c1ccccc1	14	-1	37*	-6	-1	-6	-9	6
COc1ccc(CCN2CC(=O)N3CCc4ccc(N5CCOCC5)cc4C3CC2=O)cc1OC (stereo not given)	.	.	.	.	0	.	.	.
Cc1ccc(/C=N/Nc2cn[nH]c(=O)n2)o1	-3	-6	13	4	3	-2	.	.
C=CCSc1cc(C)nc2c(-c3ccc(Cl)cc3)c(C)nn12	38	-2	28*	0	0	-5	-52	-2
O=C1Cc2cccc3cccc1c23	-8	-2	30*	-3	2	-5	12	-17
Cc1c(C(=O)NCc2ccc([N+](=O)[O-])cc2)sc(=O)n1Cc1ccc2c(c1)OCO2	.	-2	.	.	0	.	.	.
CCCc1ccc(C(=O)NNc2cccc(C)c2)cc1	0	0	44*	-7	1	-9	25	14
Cc1ccc(N/C=C(/C#N)c2ccsc2)cc1	14	-2	2	-5	3	0	.	.
CCCc1c(C(=O)NNc2ccc(C)cc2)cnn1-c1ccccc1	-1	-2	39*	2	0	-8	-3	-16
COc1ccc(N=C2C(=O)Nc3ccccc32)cc1	8	-1	50*	-2	0	-9	20	-15
CCCN(CC(=O)Nc1ccccc1C)C(=O)c1ccc(C(=O)c2ccccc2)cc1	-20	0	-12	7	-1	2	.	.
CCCCNC(=O)C1C(c2ccc(C(F)(F)F)cc2)=Nc2ccccc2N1C(=O)c1ccc2nc(C)[nH]c2c1 (stereo not given)	.	.	.	.	1	.	.	.
CSCCC(C(=O)NC1CCCC1)n1c(C2CC2)nc2ccccc21 (stereo not given)	.	.	.	.	1	.	.	.
CC(=O)Nc1cccc(C(=O)OCC(=O)c2ccc(S(=O)(=O)N3CCCCC3)cc2)c1	18	-3	47*	-7	0	-9	49*	15
O=C(COC(=O)c1ccco1)c1ccc(S(=O)(=O)N2CCCCC2)cc1	18	-4	53*	-3	1	-10	9	9
Nc1[nH]c(C(=O)c2ccc(Cl)cc2)c(-c2ccc(Br)cc2)c1C(=O)NCc1ccc(Cl)cc1Cl	.	.	.	.	0	.	.	.
CC(C(=O)OCC(=O)c1cccc([N+](=O)[O-])c1)N1C(=O)C2C3CCC(C3)C2C1=O (stereo not given)	11	-2	54*	-4	0	-7	17	6
CCOC(=O)[C@@H]1CSCCS(=O)(=O)N1Cc1ccc(C(F)(F)F)cc1	.	.	.	.	0	.	.	.
CC1(C)CC(=O)CC(C2(O)C(=O)N(Cc3ccccc3)c3ccccc32)O1 (stereo not given)	16	2	34*	-6	0	-6	20	9
CCOC(=O)c1ccc(CC(=O)c2oc3cc(O)ccc3c2C)o1	-9	-3	34*	-1	0	-6	28	-2
CCC(c1nc2ccccc2[nH]1)n1c(-c2ccc3cc[nH]c3c2)nc2ccccc21 (stereo not given)	.	.	.	.	0	.	.	.
CCCN1CCC(=NNc2ccc(C(=O)O)cc2)CC1	26	-2	37*	-1	0	-8	-24	-143
OCC1OC(Oc2c[nH]c3ccccc23)C(O)C(O)C1O (stereo not given)	-3	-1	58*	1	2	-11	-5	20
Cc1nc2ccccc2n1C(C)c1nc2ccccc2n1CC(=O)c1ccc(OC(F)(F)F)cc1 (stereo not given)	.	.	.	.	0	.	.	.
CCC(C)(C)n1nnnc1C(c1ccc2ncccc2c1)N1CCN(Cc2ccc3c(c2)OCO3)CC1 (stereo not given)	4	-10	5	-3	1	-1	.	.
SMILES	HTR5A inv ag	MsrA act	OPRM1-OPRD1 inv	HTR5A ag ctr	MsrA inhibitor	OPRM1-OPRD1 ag	OPRM1-D1 inv cf	HTR5A inv ctr2
O=C(COC(=O)c1ccccc1)c1ccc(S(=O)(=O)N2CCCCC2)cc1	-10	2	46*	-3	0	-7	32*	2
Cc1nn(CCC(=O)NNC(=S)Nc2ccc(F)cc2)c(C)c1Br	-27	-7	44*	-3	0	-8	2	7
O=C(Cc1cccs1)N/N=C/C=C/c1ccccc1[N+](=O)[O-]	.	-11	.	.	1	.	.	.
O=C1NC(=S)S/C1=C\c1cc(Cl)cc(Cl)c1O	-2	-6	35*	0	2	-7	-59	-13
Cc1cc(/C=C2\SC(=S)NC2=O)c(C)n1-c1ccc(O)cc1	1	-7	-51	-11	0	10	.	.
CCOC(=O)c1c(N)ssc1=S	23	-7	35*	-1	-1	-6	20	-11
COC(=O)N1C[C@H](OCc2cn(-c3ccc(OC)cc3)nn2)[C@H]2C[C@@H]1c1ccccc1O2	.	.	.	.	1	.	.	.
O=C(COC(=O)c1cnccn1)c1ccc(Cl)c([N+](=O)[O-])c1	13	-2	81*	-6	1	-15	-113	-46
C=CCn1c(COc2ccc(Cl)cc2)nnc1SCC(=O)Nc1ccc(S(N)(=O)=O)cc1	11	-3	12	4	0	-2	.	.
Cc1cc(C)nc(-n2nc(C)c(C3(O)C(=O)Nc4ccccc43)c2N)n1 (stereo not given)	11	-1	23*	-4	0	-4	-15	-4
Cc1cccc(N=C2C(=O)Nc3c(Cl)cccc32)c1	-10	0	56*	3	0	-12	27	7
O=C(Nc1ccccc1)Nc1ncc(C(F)(F)F)cc1Cl	.	0	.	.	-1	.	.	.
O=C(NCCN1CCCC1)c1ccccc1Cl	-9	-4	5	4	0	-1	.	.
Nc1ncc(Br)cc1Br	-14	-4	6	5	1	-1	.	.
N#Cc1ccc(S(=O)(=O)NCC2CCN(C(=O)C(=O)c3cc4ccccc4o3)CC2)cc1	.	.	.	.	1	.	.	.
CCN1CCN(C(=O)CN2C(=O)COc3ccc(C)cc32)CC1	12	-2	12*	-4	1	-2	i	-19
O=C(CNC(=O)c1ccco1)OCC(=O)c1ccc(Cl)cc1Cl	12	-9	44*	-4	1	-8	-20	-21
COCc1cc(C)nc2sc(C(=O)N3CCCCC3)c(N)c12	11	-1	39*	1	0	-7	i	13
COc1cccc(CNC(=O)[C@H]2CCCN2C(=O)[C@H]2CCCN2C(=O)c2ccc(F)c(F)c2)c1	.	.	.	.	0	.	.	.
O=C(NNc1ccc(Cl)cc1)c1cccs1	-10	-5	49*	-2	0	-10	-15	-7
O=c1c(-c2ccc(Cl)cc2)coc2c(CN3CCOCC3)c(O)ccc12	-17	-12	17	11	0	-4	.	.
COC(=O)c1csc(-c2ccc(CO)o2)n1	.	-2	.	.	.	.	.	.

High-throughput results (PubChem)
